Here are results for 106 molecules from PubChem BioAssay AID2289 (National Center for Advancing Translational Sciences (NCATS), 2010).

Where “and” joins values, the source holds several entries; their conditions need not be identical. Equal values may be shown once. The whole screen tested about 340,000 compounds, of which about 3,300 (0.97%) were called active. Another 9% or so got no clear call; they are omitted. Calls come from the whole dose curve; as a rule, active = well fitted inhibition curve with a large enough effect; inconclusive = small, poorly fitted or top-dose-only effect, or effect the other way; inactive = flat fitted curve, though single readings scatter. The list shows a part of the results.
Potency is the fitted concentration of half-maximal effect.

The nature of this test: qHTS Assay for Modulators of miRNAs and/or Inhibitors of miR-21. Note: nearly all actives have a fitted effect of over 55% in size. To be noted: HeLa miR-21-FLuc reporter, luciferase luminescence, 48 h; actives lower the signal. A digest of the protocol: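 HeLa cells stably expressing CMV-driven firefly luciferase with a downstream miR-21 binding sequence, endogenously expressing miR-21, were treated with titrations (up to about 40uM final) for 48 hours at 37 degree Celsius. Luciferase luminescence was read after lysis.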
Turning to `CCn1c(C)nc2cc(C(=O)NNC(=S)Nc3ccccc3Cl)ccc21`, the Potency is 7.36 µM (active). As to `Cc1ccc2c(CN3CCC(C)CC3)cc(=O)oc2c1`, the Potency is 5.21 µM (active). For `C/C(=N/Nc1ccc(C(=O)O)cc1)c1ccc(O)c(O)c1O` the value was 18.5 µM (active). Next, `NC(=O)c1sc2nc(-c3cccnc3)ccc2c1N`: 18.5 µM (active). For `CCN(CC)C(=O)c1ccc(-c2cccs2)s1` the value was 6.56 µM (active); for `Cc1ccccc1OCc1nc2ccccc2c(=O)n1N`, 16.5 µM (active); for `Cc1ccc(N/C=C/C(=O)c2ccc(C)cc2)cc1`, 2.33 µM (active).

In the case of `C/C(=N\N=c1/sc2ccccc2n1C)c1ccccn1`, the Potency is 11.7 µM (active). Next, `CC1CC1C(=O)OCC(=O)Nc1ccc(N=Nc2ccccc2)cc1` (stereo unspecified): 1.47 µM (active); `CCOc1ccc(N2Nc3n[nH]c(N)c3N2)cc1`: 16.5 µM (active); `Cc1cc(N/N=C/c2ccccc2Br)nc2ccccc12`: 13.1 µM (active). For `O=C(c1ccc(-c2cccc(Cl)c2Cl)o1)N1CCOCC1` the value was 4.65 µM (active); for `CCC(=O)Nc1nnc(/C=C/c2ccccc2)s1`, 13.1 µM (active). For `O=C(O)c1ccc(N/N=C2/CCCc3ccccc32)cc1` the value was 6.56 µM (active).

`COc1cccc(C(=O)/C=C/Nc2ccc(S(=O)(=O)Nc3cnc4ccccc4n3)cc2)c1`: the Potency is 7.36 µM (active).

Turning to `CCCC(=O)Nc1ccc(NC(=O)C23CC4CC(CC(C4)C2)C3)cn1`, the Potency was 18.5 µM (active). On to `CCCCn1cnc2c(oc3ccccc32)c1=O`, for which the Potency is 13.1 µM (active). For `Cc1ccc2c(CNCc3ccco3)cc(=O)oc2c1` the value was 9.27 µM (active). Next, `Cc1cccc2c1-c1sc(C(=O)N3CCCCC3)cc1CO2`: 3.69 µM (active).

As for `O=C(Nc1ccccc1)c1ccc(-c2ccccc2)s1`, the Potency is 1.85 µM (active). Turning to `CCn1c(C)cc(/C=C2/SC(=O)N(C(C)C(=O)OC)C2=O)c1C` (stereo unspecified), the Potency was 2.07 µM (active). `Cc1ccc(SCC(=O)N2CCc3ccccc32)cc1`: the Potency was 14.7 µM (active). For `COC(=O)C1C(=O)c2c([nH]c(C(=O)OC3CCCC3)c2C)CC1C` (stereo unspecified) the value was 1.47 µM (active); for `N/C(=N\OC(=O)COc1ccc(Cl)cc1Cl)c1ccncc1`, 0.585 µM (active). Next, `CC1CCN(C(=O)CSc2nc3ccccc3[nH]2)CC1`: 2.93 µM (active).

Take `O=C(N=C1c2ccccc2CN1c1cccc(Cl)c1)c1cccnc1`: the Potency is 4.65 µM (active).

With `CNC(=O)c1c(NC(=O)c2nc3ccccc3s2)sc2c1CCC2`, the Potency is 1.31 µM (active).

With `Cc1nc2ccc(NC(=O)COc3ccccc3F)cc2s1`, the Potency is 7.36 µM (active). For `Cc1ccc(C(=O)Cc2nnc(C)s2)cc1` the value was 4.14 µM (active); for `N#Cc1cc2cc3c(cc2nc1SCC(=O)N1CCOCC1)OCO3`, 0.656 µM (active); for `O=C(Nc1cc2c(cc1C(=O)O)OCCCO2)c1ccc(C(F)(F)F)cc1`, 7.36 µM (active). Next, `O=C(NC(=S)Nc1ccc2ncccc2c1)c1ccccc1`: 6.56 µM (active); `Cc1ccc(OCC(=O)O/N=C(\N)c2ccncc2)c(C)c1`: 4.14 µM (active); `Clc1ccccc1/C=C/c1nc(-c2cccnc2)no1`: 0.656 µM (active). For `COc1ccc(-c2nnc(SCC(=O)Nc3cccc(F)c3)s2)cc1` the value was 13.1 µM (active); for `Cc1cccc2nc(=S)n(C(=O)c3ccco3)n12`, 0.521 µM (active); for `COc1ccc(C(=O)Nc2nnc(S(=O)(=O)N3CCC(C)CC3)s2)cc1OC`, 0.464 µM (active).

Turning to `COc1ccccc1C(=O)Nc1nnc(SCC(=O)NC2CCCC2)s1`, the Potency is 0.414 µM (active).

For the molecule `O=c1c(Br)c(N2CCCC2)cnn1-c1ccccc1`, the Potency is 1.85 µM (active). Next, `Cc1c(-c2nnc(SCC(=O)Nc3ccccc3F)o2)nnn1-c1ccc(F)cc1`: 2.93 µM (active); `Cc1cc(Cl)c2oc(C(=O)N3CCN(C(=O)c4ccco4)CC3)c(C)c2c1`: 14.7 µM (active). On to `CC(=O)C(/C=N/c1cc(-c2ccc(C)cc2)nn1-c1ccccc1)=C(\C)O`, for which the Potency was 1.47 µM (active). As for `Cc1ccc2cc(NC(=O)c3cccc(F)c3)ccc2n1`, the Potency is 0.464 µM (active).

On to `O=C(/C=C/c1ccc(-c2cccc([N+](=O)[O-])c2)o1)N1CCOCC1`, for which the Potency is 7.36 µM (active). On to `CCn1cnc2sc(C(=O)Nc3ccc4c(c3)OCO4)c(C)c2c1=O`, for which the Potency was 3.16 µM (active). Next, `CCOC(=O)c1c(N)sc(-c2ccccc2)c1C`: 11.7 µM (active). Next, `Cc1ccccc1-c1nnc(SCC(=O)N(C)c2ccccc2)o1`: 16.5 µM (active); `C=CCn1c(SCC(=O)NCC)nnc1-c1cc2c(s1)CCC(CC)C2` (stereo unspecified): 7.36 µM (active); `Cc1cc(C(=O)Nc2sc3c(c2C#N)CCC(C)C3)cs1` (stereo unspecified): 0.736 µM (active). Next, `Cc1cc(C)c2c(N)c(C(=O)NCC3CCCCC3)sc2n1`: 6.56 µM (active). As to `COc1ccc(N=Cc2nc(-c3ccccc3)oc2OC(=O)c2ccccc2)cc1`, the Potency was 1.85 µM (active). For `Cc1cc(C)cc(C(=O)NC(=S)Nc2ccc3c(c2)OCCO3)c1` the value was 7.36 µM (active); for `CCOC(=O)C1=C(CSc2nc(-c3ccccc3)ccc2C#N)OC(N)=C(C#N)C1c1ccc(OC)cc1` (stereo unspecified), 11.7 µM (active); for `COc1cc(/C=N/Nc2ccc(C(=O)O)cc2)cc(OC)c1OC`, 2.33 µM (active). In the case of `CC1(C(=O)Nc2nc3ccccc3s2)CC1(Br)Br` (stereo unspecified), the Potency is 8.26 µM (active). For `Cc1ccc(Nc2nc(N)nc(CSC(=S)N3CCOCC3)n2)c(C)c1` the value was 10.4 µM (active); for `CCC(=O)Nc1cc(C(=O)OCC(=O)c2ccccc2Cl)ccc1C`, 10.4 µM (active); for `O=C(c1ccccc1)c1cnc(-c2ccc(Cl)cc2)s1`, 0.464 µM (active). For `CN(C)CCNC(=O)c1cc2sc3ccccc3c2s1` the value was 16.5 µM (active). Next, `O=C(Cc1ccccc1[N+](=O)[O-])NCc1ccc(Cl)cc1`: 14.7 µM (active).

Consider `COc1cccc(-c2nc(=S)c3c(o2)CCCC3)c1`, for which the Potency is 1.85 µM (active).

`Cc1ccc2cc3cc(C(=O)N4CCCCCC4)oc3nc2c1`: the Potency is 0.261 µM (active). Next, `C/C(=N/NC(=O)c1ccc(C)s1)c1ccncc1`: 16.5 µM (active); `COC(=O)c1cc2c(s1)-c1ccc(OC)cc1CC2`: 6.56 µM (active). Next, `COC(=O)c1c(-c2cccnc2)csc1NC(=O)c1ccc2c(c1)OCO2`: 1.04 µM (active); `CCOC(=O)c1sc2nc3c(cc2c1N)COC(C)(C)C3`: 1.17 µM (active). Next, `Cc1cc(O)c(C2=Nc3ccccc3SC(c3ccc(Cl)cc3)C2)c(=O)o1` (stereo unspecified): 1.65 µM (active); `Cc1ccc2c3c([nH]c2c1C)-c1nonc1CC3`: 7.36 µM (active). Regarding `Cc1ccc(-n2c(C)cc(/C=C3\SC(=O)NC3=O)c2C)cc1`, the Potency was 1.47 µM (active). For `COc1ccc(-n2c(C)cc(/C=C3\SC(=O)NC3=O)c2C)cc1` the value was 5.85 µM (active).

On to `Cc1cc(N2CCOCC2)ccc1/C=C1/SC(=O)NC1=O`, for which the Potency is 4.65 µM (active). Next, `O=C1NC(=S)N/C1=C\c1ccc(N2CCOCC2)cc1`: 13.1 µM (active); `Cc1ccc(/C=N/NC(=O)CSc2nc3ccccc3o2)cc1`: 11.7 µM (active). Regarding `CCOc1cccc2cc(-c3csc(NC(=O)CCC(=O)NCCCN4CCC(C)CC4)n3)c(=O)oc12`, the Potency is 1.17 µM (active). For `CN(C)c1oc(/C=C/c2ccccc2)nc1C#N` the value was 5.85 µM (active).

With `COc1ccccc1/C=C/c1nc(C#N)c(N(C)C)o1`, the Potency is 927 nM (active) and 1.65 µM (active). Next, `CCOc1ccc(/C=C/c2nc(C#N)c(N(C)C)o2)cc1`: 0.329 µM (active); `COc1ccc(Nc2oc(/C=C/c3ccccc3OC)nc2C#N)cc1`: 13.1 µM (active); `CN1C(=O)/C(=C/C=C2\SCCN2C)SC1=S`: 0.464 µM (active). For `CCCCN1C(=O)/C(=C/C=C2\SCCN2C)SC1=S` the value was 5.21 µM (active); for `CCN1C(=O)/C(=C/C=C2/SCCN2C)SC1=S`, 0.185 µM (active).

For `Cc1nc(NC(=O)c2cc3c(s2)CCCCC3)sc1C(=O)N(C)C`, the Potency was 7.36 µM (active).

With `Fc1cccc(C2NN=C(c3ccccc3)S2)c1` (stereo unspecified), the Potency was 0.585 µM (active). Next, `O=C1NN(c2ccccc2)C(=O)/C1=C/c1coc2ccccc2c1=O`: 4.65 µM (active). For `CC1CCCCN1Cc1c(O)ccc2c(=O)c(-c3ccc(Cl)cc3)coc12` (stereo unspecified) the value was 18.5 µM (active); for `COc1ccc(-c2cc(COc3ccccc3)on2)cc1`, 9.27 µM (active).

As to `Fc1ccc(OCc2cc(-c3ccccc3)no2)cc1`, the Potency is 4.14 µM (active).

Consider `CCCCNC(=O)c1nnn(-c2ccccc2)c1N`, for which the Potency was 16.5 µM (active).

Take `C#CCN1C(=O)S/C(=C\c2ccc(-c3ccc(C(=O)O)cc3C)o2)C1=O`: the Potency was 3.29 µM (active). Turning to `CC(C)N1C(=O)S/C(=C\c2ccc(-c3ccc(Cl)c(C(=O)O)c3)o2)C1=O`, the Potency is 0.293 µM (active). Next, `CCN=C1S/C(=C\c2ccc(-c3cccc(C(=O)O)c3)o2)C(=O)N1CC`: 0.656 µM (active); `COC(=O)C(C)N1C(=O)S/C(=C\c2ccc(-c3ccc(C(=O)O)cc3C)o2)C1=O` (stereo unspecified): 6.56 µM (active); `COc1ccc(OC)c2c(N3CC(C)OC(C)C3)cc(C(F)(F)F)nc12` (stereo unspecified): 6.56 µM (active). For the molecule `O=C(Nc1ccccn1)c1sc2cccc(F)c2c1Cl`, the Potency was 0.165 µM (active). `Brc1cc(Br)c2nc(-c3ccc(N4CCOCC4)cc3)ccc2c1`: the Potency was 14.7 µM (active). For the molecule `N#C/C(=C\c1cccnc1)c1nc2c(s1)CCCC2`, the Potency is 2.61 µM (active).

`Cc1cc(NC(=O)CCSc2ccccc2)ccc1Br`: the Potency is 16.5 µM (active). Next, `CCc1ccc(NC(=O)CSc2ccccn2)cc1`: 10.4 µM (active); `CCc1ccc(NC(=O)CSc2ccc3nc(-c4ccc(OC)cc4)cn3n2)cc1`: 0.736 µM (active); `CCc1ccc(NC(=O)CSc2nncn2-c2cccnc2)cc1`: 16.5 µM (active). For `Cc1ccc(NC(=O)CCSc2ccccn2)cc1` the value was 4.14 µM (active). Next, `Cc1cc(OCC(=O)N2CCCCCC2)ccc1[N+](=O)[O-]`: 5.85 µM (active); `Cc1ccc(NC(=O)c2sccc2C)cc1[N+](=O)[O-]`: 4.14 µM (active).

As to `O=C(NC(=S)Nc1ccccc1[N+](=O)[O-])c1ccccc1`, the Potency was 9.27 µM (active). For `O=C(CCc1ccccc1)Nc1ccccc1[N+](=O)[O-]` the value was 14.7 µM (active); for `O=C(Nc1ccccn1)Nc1ccccc1[N+](=O)[O-]`, 9.27 µM (active).
